Measurements as given in PubChem BioAssay.
Values without a mark were called inactive. Active and inactive are the calls of the source. Cut-off read from the data, not from the text of the source: active = inhibition above about 36%; inactive = the rest.

test system: transactivating tegument protein VP16 (Human herpesvirus 1); assay: compounds suppressing VP16-driven luciferase signal – cell-based, luminescence, single concentration, counter-screen for SRC2 inhibitor project (AID 652007); conditions: cell-based VP16 transactivation luciferase reporter, at 8.9 µM, hits give high values

Compound | inhibition
c1nnc2c3c4c(sc3ncn12)CCC4 | 4.85%
CC(=O)c1ccc(OCCCC(=O)Nc2ccc(C)c(S(=O)(=O)N3CCCCC3)c2)cc1 | -1.11%
CCCc1nc(SCC(=O)Nc2cc(C)on2)c2ccccc2n1 | 1.01%
Cc1cc(=O)oc2cc(OC(C)C(=O)NCCc3ccc(S(N)(=O)=O)cc3)ccc12 (centres undefined) | -19.6%
COc1ccc(C(NC(=O)C2CCN(CCCOc3ccccc3)CC2)c2cccs2)cc1 (centres undefined) | -8.07%
COCCNC(=O)/C(C#N)=C/c1cc(C(C)C)c(OC)cc1C | -4.35%
C[C@H]1CN([C@@H](C)CO)S(=O)(=O)c2ccc(Br)cc2O[C@H]1CN(C)Cc1ccccc1F | 22.8%
Clc1cccc(-c2nc(-c3ccccn3)no2)c1 | -11%
CN(C)c1ccc(/C=C2\SC(=O)N(CCc3nnc(N)s3)C2=O)cc1 | -23.4%
Cc1ccc(C2=[N+]([O-])C3(CCCCC3=O)N(O)C2(C)C)cc1 (centres undefined) | -5.08%
O=c1cc(-c2ccc(O)cc2)oc2ccc3ccccc3c12 | 5.39%
Cc1ccc([C@@H]2CC=C(C(=O)O)[C@H](c3ccccc3)N2S(=O)(=O)c2ccccc2C)cc1 | 0.1%
CC(C)(C)c1ccc(C(=O)CCC(=O)OCC(=O)NCCc2ccc(S(N)(=O)=O)cc2)cc1 | 26.1%
CC(=NNc1ccc2ccccc2n1)c1ccccn1 | 83.8% (active)
Cc1ccc(NC(=O)C2(C)CCN2C(=O)CC(c2ccccc2)c2ccccc2)cc1 (centres undefined) | -6.43%
COc1ccc(S(=O)(=O)N2CCCC(C(=O)NCc3ccncc3)C2)cc1 (centres undefined) | -0.24%
O=C(CCCN1C(=O)/C(=C/c2cccc(Br)c2)SC1=S)NCCCN1CCOCC1 | 32.1%
Cc1nnc(NC(=O)c2nc(S(=O)(=O)Cc3ccccc3)ncc2Cl)s1 | 1.66%
COC(=O)c1ccc2c(=O)[nH]c(COC(=O)c3[nH]c(C)c(C(C)=O)c3C)nc2c1 | -18.3%
COC(=O)c1cc(=O)n(-c2ccccc2)c(=Nc2ccccc2)s1 | 8.44%

Compound | inhibition
CCC(C)C(NC(=O)OCc1ccccc1)C(=O)OCN1C(=O)c2ccccc2C1=O (centres undefined) | -13.9%
COc1ccccc1NC(=S)N1CCCCCC1 | -7.33%
COc1ccc(NC(=O)c2cccc(N3C(=O)c4cccc([N+](=O)[O-])c4C3=O)c2)cc1 | -32.3%
CCn1c(Oc2ccccc2)nc2c1c(=O)n(C)c(=O)n2C | 8.01%
Cc1nc(-c2ccc(NC(=O)c3ccco3)cc2)cs1 | 18.9%
COC(=O)[C@]12C[C@H](CC(=O)N3CCCCC3)C(=O)N(Cc3ccco3)C1=C[C@H](C(C)C)O[C@@H]2C1CC1 | -5.52%
Cc1ccc2cc(CN(Cc3ccco3)S(=O)(=O)c3c(C)ccc4nsnc34)c(=O)[nH]c2c1 | 26.5%
O=C(c1cccc2c1-c1ccccc1/C2=N/O)N1CCCCC1 | 0.22%
CCN(CC)S(=O)(=O)c1ccc(/C=C/C(=O)OCC(=O)NCc2ccc3c(c2)OCO3)cc1 | -0.7%
Cc1ccc2sc(N(CCCN(C)C)C(=O)CN3C(=O)c4ccccc4C3=O)nc2c1C | -2.35%
C(=N\Nc1nc2ccccc2s1)/c1ccccn1 | 49.5% (active)
Nc1nc(CCl)nc(Nc2ccccc2)n1 | -25.1%
Cc1ccc([N+](=O)[O-])cc1N(CC(=O)Nc1ccc(S(=O)(=O)Nc2cccc(C(F)(F)F)c2)cc1)S(C)(=O)=O | -13.7%
Cc1ccc(C(=O)OCC(=O)NC2CCCC(C)C2C)cc1S(=O)(=O)N1CCCCC1 (centres undefined) | -10.8%
C[C@@H]1C(c2ccc(F)cc2)=NN(c2ccccc2)[C@H]1C(=O)N1CCOC1=O | -11.2%
Cc1ccc(Nc2nc(N)nc(CN3CCN(Cc4ccc5c(c4)OCO5)CC3)n2)cc1 | -10.2%
Cc1ccc(C2CC(c3cccs3)=NN2C(=O)CSC2=NCCS2)cc1 (centres undefined) | 17.9%
O=C(C(O)c1ccc(Br)cc1)N1CCC(Nc2ccc3[nH]ncc3c2)CC1 (centres undefined) | -4.16%
Cc1ccc(S(=O)(=O)CC(=O)N(CCCN(C)C)c2nc3ccc(C)cc3s2)cc1 | -1.57%
